According to PubChem BioAssay (NCATS):
Records with an inconclusive call do not appear. A call without a number means that no potency is given here. A number with no mark means an inactive call. Activity calls are given as the source filed them. The call rests on the fitted dose curve; in most records, active means well fitted curve in the direction sought with a large enough effect; inconclusive means small, poorly fitted or top-dose-only effect, or another doubt; inactive means no such curve, though single readings can be large; an effect the other way counts as inactive or inconclusive.

Tests used:
C33A = test: Primary qHTS to identify gynecologic anti-cancer compounds using libraries of approved drugs and bioactive compounds (AID 1345084); conditions: Gynecologic cancer cell panel viability, ATPlite luminescence, 48 h; series mostly up to 57.5 µM; further: nearly all actives have a fitted effect of over 55% in size
Procedure, shortened: (§1)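 ATP-based viability (ATPlite), 1,000 cells/well, 16 h pre-incubation, 48 h compound at 37 C, 5% CO2, 15 min RT before read.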

CAOV3 = test: as above; conditions: Gynecologic cancer cell panel viability, ATPlite luminescence, 48 h; series mostly up to 57.5 µM
Procedure, shortened: as §1

CASKI = test: as above; conditions: Gynecologic cancer cell panel viability, ATPlite luminescence, 48 h; series mostly up to 57.5 µM
Procedure, shortened: as §1

Es-2 = test: as above; conditions: Gynecologic cancer cell panel viability, ATPlite luminescence, 48 h; series mostly up to 57.5 µM
Procedure, shortened: as §1

HeLa = test: as above; conditions: Gynecologic cancer cell panel viability, ATPlite luminescence, 48 h; series mostly up to 57.5 µM
Procedure, shortened: as §1

Hek293T = test: as above; conditions: Gynecologic cancer cell panel viability, ATPlite luminescence, 48 h, control line for the selectivity index; series mostly up to 57.5 µM
Procedure, shortened: as §1

JEG-3 = test: as above; conditions: Gynecologic cancer cell panel viability, ATPlite luminescence, 48 h; series mostly up to 57.5 µM
Procedure, shortened: as §1

OV90 = test: as above; conditions: Gynecologic cancer cell panel viability, ATPlite luminescence, 48 h; series mostly up to 57.5 µM
Procedure, shortened: as §1

PA-1 = test: as above; conditions: Gynecologic cancer cell panel viability, ATPlite luminescence, 48 h; series mostly up to 57.5 µM
Procedure, shortened: as §1

SKOV3 = test: as above; conditions: Gynecologic cancer cell panel viability, ATPlite luminescence, 48 h; series mostly up to 57.5 µM
Procedure, shortened: as §1

Tov-21-G = test: as above; conditions: Gynecologic cancer cell panel viability, ATPlite luminescence, 48 h; series mostly up to 57.5 µM
Procedure, shortened: as §1

Tov112D = test: as above; conditions: Gynecologic cancer cell panel viability, ATPlite luminescence, 48 h; series mostly up to 57.5 µM
Procedure, shortened: as §1

[1] = Drug repurposing screens with cells derived from glioblastoma tumor samples (AID 1345199); conditions: GBM patient neurospheres viability, ATP luminescence, 48 h; further: nearly all actives have a fitted effect of over 40% in size; further: potency means the concentration at half of the fitted maximal effect
Procedure, shortened: (§2)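 Primary testing used CD133+ neurospheres from four GBM patients, seven concentrations, 48 h exposure and ATP-based viability; confirmation added three slower-growing patient lines.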

astro = test: as above; conditions: viability, ATP luminescence, 48 h; series mostly up to 45.9 µM
Procedure, shortened: as §2

[2] = at 45.9 µM (top of the series), tumour line B
[3] = at 45.9 µM (top of the series), tumour line D
[4] = at 46 µM (top of the series), tumour line A
[5] = at 46.1 µM (top of the series), tumour line C

SMILES | Potency (C33A) | Potency (CAOV3) | Potency (CASKI) | Potency (Es-2) | Potency (HeLa) | Potency (Hek293T) | Potency (JEG-3) | Potency (OV90) | Potency (PA-1) | Potency (SKOV3) | Potency (Tov-21-G) | Potency (Tov112D) | activity, negative = cell killing [1, 2] [%] | activity, negative = cell killing [1, 3] [%] | activity, negative = cell killing [1, 4] [%] | activity, negative = cell killing [1, 5] [%] | Potency (astro) | Potency ([1]; tumour line A)
CCOC(=O)OCC/C(SC(=O)OCC)=C(\C)N(C=O)Cc1cnc(C)nc1N | inactive | inactive | inactive | inactive | inactive | inactive | inactive | inactive | inactive | inactive | inactive | inactive | -4.41 | -10.3 | -26 | -10.1 | inactive | –
O=C(O)CCCC[C@@H]1SC[C@@H]2NC(=O)N[C@@H]21 | inactive | inactive | inactive | inactive | inactive | inactive | inactive | inactive | inactive | inactive | inactive | inactive | -20.7 | -14.6 | – | -26 | inactive | 17.8 µM (active)
O=C1OC2(c3ccccc31)c1cc(I)c(O)c(I)c1Oc1c2cc(I)c(O)c1I | inactive | inactive | inactive | inactive | inactive | inactive | inactive | inactive | inactive | inactive | inactive | inactive | -23.6 | – | – | – | – | 11.2 µM (active)
O=C(OCC(COC(=O)c1cccnc1)(COC(=O)c1cccnc1)COC(=O)c1cccnc1)c1cccnc1 | inactive | inactive | inactive | inactive | inactive | inactive | inactive | inactive | inactive | inactive | inactive | inactive | -3.98 | 3.04 | – | -10.2 | inactive | 14.1 µM (active)
CC(COc1ccccc1)NN (configuration not stated) | inactive | inactive | inactive | inactive | inactive | inactive | inactive | inactive | inactive | inactive | inactive | inactive | -5.24 | 14.4 | -26.7 | 4.61 | inactive | –
Cc1ccc(CCn2c3c(c4cc(Cl)ccc42)CN(C)CC3)cn1 | inactive | inactive | inactive | inactive | inactive | inactive | inactive | inactive | inactive | inactive | inactive | inactive | – | – | – | – | – | –
CCOC(=O)Cn1cccc1-c1nc(-c2ccc(OC)cc2)c(-c2ccc(OC)cc2)s1 | inactive | inactive | inactive | inactive | inactive | inactive | inactive | inactive | inactive | inactive | inactive | inactive | -12.2 | -21.7 | – | -5.22 | inactive | 6.31 µM (active)
OCCCc1ccccc1 | inactive | inactive | inactive | inactive | inactive | inactive | inactive | inactive | inactive | inactive | inactive | inactive | -21.4 | -9.24 | -22.3 | 2.38 | inactive | –
O=C1CC[C@H](C(=O)N2CCCCC2)N1 | inactive | inactive | inactive | inactive | inactive | inactive | inactive | inactive | inactive | inactive | inactive | inactive | 5.57 | 0.144 | -19.7 | 1.57 | inactive | –
CO[C@@]1(NC(=O)CSC[C@@H](N)C(=O)O)C(=O)N2C(C(=O)O)=C(CSc3nnnn3C)CS[C@@H]21 | inactive | inactive | inactive | inactive | inactive | inactive | inactive | inactive | inactive | inactive | inactive | inactive | -3.3 | -19.7 | -20.1 | -4.96 | inactive | –
O=P(O)(O)OCC(O)CO (configuration not stated) | inactive | inactive | inactive | inactive | inactive | inactive | inactive | inactive | inactive | inactive | inactive | inactive | -9.32 | 5.18 | -22.7 | -0.918 | inactive | –
CC(C)(C)C(=O)OCOC(=O)C1N2C(=O)CC2S(=O)(=O)C1(C)C (configuration not stated) | inactive | inactive | inactive | inactive | inactive | inactive | inactive | inactive | inactive | inactive | inactive | inactive | -8.27 | -8.54 | -19.2 | -11.5 | inactive | –
CC(=O)CC/C=C(\C)CC/C=C(\C)CC/C=C(\C)CCC=C(C)C | inactive | inactive | inactive | inactive | inactive | inactive | inactive | inactive | inactive | inactive | inactive | inactive | -12.4 | -10.7 | – | 4.26 | inactive | –
